PubChem BioAssay (EPA / NIEHS)
Results filed as inconclusive are left out. Activity calls are given as the source filed them. Rule for the calls, unless noted: active = hit-call score of the fitted dose curve at least 0.9, where 1 is the maximum; inconclusive = response in the unintended direction; inactive = score below 0.9.

Legend:
[1] = CCTE_Padilla_ZF_Score.Blood_pooling: CCTE's 144 Hour Post-fertilization zebrafish Assay Score for Blood Pooling, Padilla Lab (AID 2284415; active = hit-call score of the fitted dose curve at least 0.9, where 1 is the maximum; inactive = score below 0.9)
Summary of the method: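 Wild-type outbred zebrafish embryos, one per well in 10% Hanks', exposed from 6–8 hpf in sealed plates at 26C on 14:10 h light:dark, rinsed at 5 dpf. Blinded stereomicroscope scoring of blood pooling at 6 dpf; gain-of-signal versus DMSO.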

[2] = CCTE_Padilla_ZF_Score.Any: CCTE's 144 Hour Post-fertilization zebrafish Assay Score for Any Mortality or Malformation, Padilla Lab (AID 2284416; active = hit-call score of the fitted dose curve at least 0.9, where 1 is the maximum; inactive = score below 0.9)
Protocol: CCTE_Padilla_ZF_Phenotype_Score is a whole embryo, multiplexed assay using zebrafish ova exposed for 144 hours post fertilization on a 96-well plate.CCTE_Padilla_ZF_Score.Any is one of one assay component(s) measured or calculated from the CCTE_Padilla_ZF_Phenotype_Score assay. It is designed to make measurements of zebrafish development as detected with brightfield microscopy of developing zebrafish embryos.Data from the assay component CCTE_Padilla_ZF_Score.Any was analyzed into 1 assay endpoints. This assay endpoint, CCTE_Padilla_ZF_Score.Any, was analyzed in the positive analysis fitting direction relative to DMSO as the negative control and baseline of activity. Using a type of viability reporter, gain-of-signal activity can be used to understand changes in developmentals as they relate to the whole embryo. To generalize the intended target to other relatable targets, this assay endpoint is annotated to the zebrafish development intended target family, where the subfamily is embryonic morphogenesis and mortality.
Zebrafish husbandry: Wild type adult zebrafish (Danio rerio; undefined outbred stock obtained from Aquatic Research Organisms, Hampton, NH, 03842) were housed in an AAALAC-approved animal facility at 28C with a 14:10 h light: dark cycle (lights on at 08:30 h). […]

[3] = TAMU_PeakParms_SingleDonor1434_Chronotropy: Texas A&M University (TAMU) 1.5-hr Human Induced Pluripotent Stem Cell (iPSC)-derived Cardiomyocytes Calcium (Ca+2) Flux Assay for Cardiotoxicity: Chronotropy (changes in peak frequency) (AID 2284217; active = hit-call score of the fitted dose curve at least 0.9, where 1 is the maximum; inactive = score below 0.9); details: actives raise or lower the signal
Summary of the method: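 iPSC-CMs, donor 1434; 4 conc (0.2–100 uM), 0.5% v/v DMSO, 90 min, 37C/5% CO2; Ca2+ flux fluorescence → peak.freq.avg; peak.freq.avg = 0 dropped; bidirectional fit vs DMSO; EC05 POD.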

[4] = TAMU_PeakParms_SingleDonor1434_QT: Texas A&M University (TAMU) 1.5-hr Human Induced Pluripotent Stem Cell (iPSC)-derived Cardiomyocytes Calcium (Ca+2) Flux Assay for Cardiotoxicity: QT (decay-rise ratio) (AID 2284235)
Summary of the method: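 iPSC-derived cardiomyocytes (single donor 1434) dosed at 0.2, 1, 10, 100 uM final in 0.5% DMSO, 90 min at 37C. Ca2+ flux fluorescence decay/rise ratio; EC05 (5% increase versus DMSO) as POD, excluding beat-arrest and severe-notch data.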

[5] = TAMU_PeakParms_SingleDonor1434_Asystole: Texas A&M University (TAMU) 1.5-hr Human Induced Pluripotent Stem Cell (iPSC)-derived Cardiomyocytes Calcium (Ca+2) Flux Assay for Cardiotoxicity: Asystole (quiescence of beating) (AID 2284328)
Protocol: TAMU_PeakParms is a cell-based, multiplexed-readout assay that uses iPSC-derived cardiomyocytes with measurements taken at 1.5 hours after chemical dosing in a microplate: 384-well plate.TAMU_PeakParms_SingleDonor1434_Chronotopy is a phenotype derived from the peak.freq.avg parameter and uses an EC95 as its POD (95% decrease in beat rate, compared to controls). Peak.Freq.Avg measures the average peak frequency, in beats per second, using Fluorescence intensity as a functional reporter from Calcium (Ca+2) flux assay technology. There is no preprocessing performed on the data used to model this phenotype.Data from the assay component TAMU_PeakParms_SingleDonor1434_Asystole was analyzed into 1 assay endpoint. This assay endpoint, TAMU_PeakParms_SingleDonor1434_Asystole, was analyzed in the positive analysis fitting direction relative to DMSO as the negative control and baseline of activity. Using a type of functional reporter, loss-of-signal activity can be used to understand changes in the cardiac function. To generalize the intended target to other relatable targets, this assay endpoint is annotated to the cardiomyocyte function intended target family, where the subfamily is cessation of beating.
Each test compound from the chemical master plates was transferred into new tissue culture-treated 384-well microplates using acoustic dispensing (Labcyte Echo 550, Beckman Coulter, Indianapolis, IN) in amounts that would result in 5x concentrations (1, 5, 50, 500 uM) in the working plate in a final volume of 50 uL. Chemicals were randomly divided into 16 separate 384-well plates for screening such that the outer-most wells were left empty (308 wells were used on each plate). Fifteen of the plates contained unique test chemicals (n = 65 chemicals, 4 concentrations, one replicate each), positive controls (n = 10 chemicals, one concentration, 3 replicates each), vehicle (0.5% DMSO, n = 12), and media-only (n = 6) wells. […]

[6] = biological target: Glucocorticoid receptor (Homo sapiens) (UniProt P04150); experiment: NVS_NR_hGR: NovaScreen (NVS) Nuclear Receptor Binding Assay for human Glucocorticoid Receptor (GR) (AID 2283363);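 note: activity is loss of specific radioligand binding signal relative to DMSO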
Summary of the method: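 Competitive displacement of a labelled ligand was measured on cell-free receptor preparations after 16 h exposure. Initial testing used 25 uM in duplicate with plate controls; confirmed actives went into concentration series.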

[7] = biological target: guinea pig Leukotriene D4 Receptor (LTD4), CYSLTR1 (gene 100135514) (UniProt Q2NNR5); experiment: NVS_GPCR_gLTD4: NovaScreen (NVS) G Protein-Coupled Receptor Assay for guinea pig Leukotriene D4 Receptor (LTD4) (AID 2283248)
Summary of the method: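 Radioligand displacement on guinea pig lung membranes, 1 h incubation, filtration and scintillation counting; DMSO as negative control. Duplicate 25 uM primary screen, then singleton concentration-response up to 50 uM.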

[8] = biological target: Thyroid hormone receptor alpha (Rattus norvegicus) + Thyroid hormone receptor beta (Rattus norvegicus) (UniProt P18113+P63059); experiment: TOX21_TR_LUC_GH3_Antagonist_Followup: Tox21 GH3 Thyroid Hormone Receptor Antagonism Luciferase Follow-Up Assay (AID 2283942)
Summary of the method: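 Confirmatory qHTS, antagonist mode: T3 (1.0 nM final) + test cpd, 15 conc, 92 uM–5nM final, GH3 rat pituitary line, 24 h, 37C. Luc reporter, RLU vs DMSO.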

Sequence of guinea pig Leukotriene D4 Receptor (LTD4), CYSLTR1 (gene 100135514) (Q2NNR5 whole entry, looked up): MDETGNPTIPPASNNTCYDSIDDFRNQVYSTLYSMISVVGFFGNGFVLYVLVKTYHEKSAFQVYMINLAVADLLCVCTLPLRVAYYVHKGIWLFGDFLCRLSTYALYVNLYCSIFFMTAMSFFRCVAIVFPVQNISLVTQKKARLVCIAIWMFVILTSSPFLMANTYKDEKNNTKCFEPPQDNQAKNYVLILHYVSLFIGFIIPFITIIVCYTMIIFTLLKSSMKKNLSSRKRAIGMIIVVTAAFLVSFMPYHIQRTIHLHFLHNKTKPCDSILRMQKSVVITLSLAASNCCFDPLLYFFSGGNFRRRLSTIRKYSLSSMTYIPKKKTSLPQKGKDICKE
Sequence of Glucocorticoid receptor (Homo sapiens) (P04150 whole entry, looked up): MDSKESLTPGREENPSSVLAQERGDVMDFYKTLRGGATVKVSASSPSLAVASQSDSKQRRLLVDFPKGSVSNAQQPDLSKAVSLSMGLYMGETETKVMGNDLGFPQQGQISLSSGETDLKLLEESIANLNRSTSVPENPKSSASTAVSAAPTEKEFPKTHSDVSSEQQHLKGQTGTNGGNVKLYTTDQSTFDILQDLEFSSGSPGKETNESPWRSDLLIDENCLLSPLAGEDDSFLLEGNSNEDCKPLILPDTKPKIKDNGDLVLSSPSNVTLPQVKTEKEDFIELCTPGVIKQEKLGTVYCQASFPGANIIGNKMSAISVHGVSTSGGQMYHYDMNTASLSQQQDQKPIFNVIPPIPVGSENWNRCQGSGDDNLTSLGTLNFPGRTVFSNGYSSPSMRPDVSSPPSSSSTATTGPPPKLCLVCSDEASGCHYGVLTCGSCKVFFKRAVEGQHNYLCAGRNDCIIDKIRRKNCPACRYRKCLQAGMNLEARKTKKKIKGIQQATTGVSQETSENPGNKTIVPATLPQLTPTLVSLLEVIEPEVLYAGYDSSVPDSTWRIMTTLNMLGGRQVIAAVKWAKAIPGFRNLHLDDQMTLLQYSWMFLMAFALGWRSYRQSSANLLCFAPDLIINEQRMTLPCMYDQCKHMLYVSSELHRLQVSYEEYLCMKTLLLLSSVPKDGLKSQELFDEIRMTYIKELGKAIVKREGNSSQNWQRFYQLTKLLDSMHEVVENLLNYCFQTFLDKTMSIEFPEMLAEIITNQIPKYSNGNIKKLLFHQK

Structure (SMILES): OC(C(F)(F)F)(C(F)(F)F)C(O)(C(F)(F)F)C(F)(F)F
- outcome [1]: inactive
- AC50 [2]: 2.21 µM (active)

Structure (SMILES): Nc1nc(N)c2nc(-c3ccccc3)c(N)nc2n1
- outcome [3]: inactive
- outcome [4]: inactive
- outcome [5]: inactive

Structure (SMILES): CCCCC(CC)COC(=O)CS (stereo not drawn)
- AC50 [6]: 25 µM (active)

Structure (SMILES): CCCCCCCCCCCCCCCCCC[N+](C)(C)C
- outcome [7]: inactive

Structure (SMILES): Cc1oc(C)c(C(=O)Nc2ccccc2)c1C
- outcome [8]: inactive
